Source: PubChem
DT40 TDP1 no CPT: qHTS for Inhibitors of human tyrosyl-DNA phosphodiesterase 1 (TDP1): qHTS in cells in absence of CPT. DT40 Tdp1-/- hTDP1 cells, no CPT, ATP luminescence, 48 h. Potency, µM (doses to about 46.2 µM), usual class: inhibitors. 420,000 tested, 15% active. AID 686978, 2013; note: nearly all actives have a fitted effect of over 55% in size
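Cells were dispensed at 400 per well, compounds added by pin tool, plates incubated ≥48 hr at 37 °C, then CellTiter-Glo added for 30 min at room temperature before luminescence reading. Line: DT40 Tdp1-/- complemented with hTDP1; camptothecin omitted.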
ELG1 repair inh: blocks ELG1-dependent DNA repair in HEK293T cells | HEK293T ELG1-luciferase reporter, luminescence, 16 h; DNA damage induced by 5-fluorouridine | Potency, µM (top dose mostly 46.1 µM), usual class: inhibitors | 330,000 tested, 2.3% active; note: nearly all actives have a fitted effect of over 55% in size
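Reporter activity after DNA damage by 5-fluorouridine is monitored. Compound-treated cells incubate 16 hr at 37 °C, then ONE-Glo is added for 30 min before luminescence reading.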
IL1B secr inh: inflammasome signaling inhibition, IL-1 beta readout. THP-1 LPS/ATP IL-1B secretion, AlphaLISA, 16 h; hits give low values. activity change, % at 57.5 µM. 360,000 tested, 4.7% active. AID 743279; in the data active = activity change below about -50%; inconclusive = mostly about -30% to -49%
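THP-1 cells pretreated 1 hr with compounds (up to 57.5 uM final), then stimulated with LPS (250 ng/mL final) plus ATP (1.25 mM final); secreted IL-1B measured by AlphaLISA after 16 hr, decreased signal indicating inhibition.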
TDP1 cell CPT: DT40-hTDP1 cell growth loss with CPT; chicken DT40 Tdp1-/-;hTDP1 cells + 20 nM CPT, ATP luminescence, 48 h; AID 686979; 420,000 tested, 12% active; Potency, µM (top dose mostly 46.2 µM), actives largely listed as inhibitors; note: nearly all actives have a fitted effect of over 55% in size
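Chicken DT40 Tdp1-/- cells stably complemented with human TDP1 were seeded at 400 cells/well in medium containing 20 nM camptothecin, exposed to pin-transferred compounds, and grown at 37 °C for at least 48 hr. Viability was read as ATP luminescence.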
HT1080-NT tox: kills 2HG-producing HT-1080-NT fibrosarcoma cells; HT-1080-NT fibrosarcoma viability, CellTiter-Glo ATP luminescence, 48 h; Potency, µM (doses to about 46.1 µM), most hits filed as cytotoxic; 360,000 tested, 1.6% active; AID 686970;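 note: NT is the 2HG producing partner of a matched IDH1 knockdown line; nearly all actives have a fitted effect of over 55% in size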
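Viability by CellTiter-Glo luminescence after 48 h compound exposure at 37C of HT-1080-NT cells (750/well, RPMI, 5% FBS). % activity scaled between DMSO wells and medium-only wells, then curve-fitted and categorized by curve class.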
HT1080 IDH1KD tx: toxicity to HT-1080 IDH1 knockdown cells (counter line) | HT-1080 IDH1 knockdown viability, ATP luminescence, 48 h | 360,000 tested, 2% active | AID 686971 | Potency, µM (titrated, usually from 46.1 µM), most hits filed as cytotoxic
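In this qHTS, HT-1080 cells depleted of IDH1 are exposed for 48 h at 37 °C to compound titrations. Toxicity is scored from CellTiter-Glo luminescence, with DMSO as full viability and medium alone as none.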
Numbers stand for hits; n = inactive; u = inconclusive; x = no result given; ! = repeats disagree. This is a sample that favours compounds with a hit; in the whole collection about 19% have one here. Unless noted, calls come from the whole dose curve; as a rule, active = well fitted curve in the direction sought with a large enough effect; inconclusive = small, poorly fitted or top-dose-only effect, or another doubt; inactive = no such curve, though single readings can be large; an effect the other way counts as inactive or inconclusive.

SMILES	DT40 TDP1 no CPT	ELG1 repair inh	IL1B secr inh	TDP1 cell CPT	HT1080-NT tox	HT1080 IDH1KD tx
CN(C)c1ccc(C(=O)Nc2cccc(-c3nc4cccnc4s3)c2)cc1	10µM	x	x	5.8µM	x	x
CCC(Sc1nc2cc3c(cc2c(=O)n1CCCCCC(=O)NCc1ccc2c(c1)OCO2)OCO3)C(=O)NCCCOC (stereo not given)	n	x	x	n	x	x
CCN(CC)S(=O)(=O)c1ccc(N2CCOCC2)c(NC(=O)c2ccc(OC)c([N+](=O)[O-])c2)c1	n	n	n	n	n	n
Cn1c(SC2=CS(=O)(=O)c3ccccc32)nc2ccccc21	2.91µM	u	-119.0	2.31µM	18.4µM	u
COc1cc2c(cc1OC)CN(c1nc(CN3CCCC3)nc3sc(C)c(C)c13)CC2	u	u	-66.6	n	14.6µM	u
CCN(CC)c1nc(-c2ccccc2)nc2ccccc12	u	u	u	14.6µM	n	n
CCc1ccc(OCC(=O)N/N=C/c2cc([N+](=O)[O-])ccc2N2CCOCC2)cc1	u	n	n	u	n	n
O=C(c1ccc(-n2nc(C(F)(F)F)c3c2CCCC3)cc1)N1CCOCC1	u	5.2µM	n	u	n	n
CC1(COS(N)(=O)=O)CCCCC1	n	n	n	0.46µM	n	n
Cc1ccc(Cl)cc1N1CCN(C(=O)C(C)n2ncn3cccc3c2=O)CC1 (stereo not given)	23µM	n	n	18µM	n	n
O=C(NC1CCCCC1)C(C1CC1)n1c(=O)c(-c2ccco2)nc2ccccc21 (stereo not given)	10µM	x	n	u	n	n
O=C(c1ccccc1)c1cc2ccc(O)cc2oc1=O	n	u	n	u	u	u
C=CC[C@@H](CC(=O)N(CCO)Cc1ccccc1)C(=O)NCCOC(=O)[C@H](CC=C)CC(=O)OC(C)(C)C	u	n	n	u	n	n
Cc1ccccc1N=C/C=C1\N(C)c2ccccc2C1(C)C	8.2µM	n	n	18.4µM	n	n
CON	n	x	x	n	x	x
Cc1cc2ccccc2n2c(SCC(=O)N3CCc4ccccc4C3)nnc12	u	u	n	u	n	n
CCOC(=O)N1CCC(C(=O)NNC(=O)c2ccc(Cl)cc2Cl)CC1	n	n	n	n	n	n
COc1ccc(C(c2c(C)[nH]n(C(N)=S)c2=O)C(C#N)C#N)cc1 (stereo not given)	u	u	n	23µM	n	n
Cc1ccc(-n2nc(C(=O)Nc3ccc(C)c(F)c3)c(=O)n(C)c2=O)cc1	n	x	x	n	x	x
O=C(NCCCN1CCCCC1)c1sc2ncccc2c1-n1cccc1	n	x	x	n	x	x
Cn1c(CSc2nc3ccccc3n2C)nc2ccccc21	n	u	u	n	n	n
O=C(NCCc1ccccc1)c1ccc(CSc2nc3ccncc3n2Cc2cccc(F)c2)cc1	12µM	x	x	13µM	x	x
O=C(CN1CCC(c2nc3ccccc3s2)CC1)N1CCCCC1	u	u	n	u	n	n
Cc1ccc(OCc2nnc(SCC(=O)Nc3cccc4ccccc34)n2-c2ccccc2)cc1	u	u	n	u	n	n
COc1cccc2sc(N3CCN(C(=O)CS(=O)(=O)c4ccc(Cl)cc4)CC3)nc12	18µM	x	x	16µM	x	x
Cn1c(NCc2ccccc2)nc2cc(-c3cccc(C(F)(F)F)c3)sc2c1=O	18µM	x	n	u	n	n
O=C(NCc1ccccc1Cl)c1cc2cccc3c2n1CCS3	u	x	x	23µM	x	x
C=CCc1c(C)nc2c(-c3ccccc3)cnn2c1N1CCOCC1	u	u	n	n	n	n
